Assay outcomes as filed in PubChem.
A selection: hits, their analogues and other compounds. The true share with any hit is near 12%.
HP1b binding inh – HP1-beta chromodomain-methylated histone interaction inhibition; AlphaScreen HP1-beta / biotin-H3K9me3 peptide binding; Potency, µM (highest dose often 114 µM), for the others: top-dose activity change, negative = inhibition, actives largely listed as inhibitors; hit rate 0.56% among 390,000; P83916; note: nearly all actives have a fitted effect of over 70% in size
Target sequence (P83916 whole entry, looked up): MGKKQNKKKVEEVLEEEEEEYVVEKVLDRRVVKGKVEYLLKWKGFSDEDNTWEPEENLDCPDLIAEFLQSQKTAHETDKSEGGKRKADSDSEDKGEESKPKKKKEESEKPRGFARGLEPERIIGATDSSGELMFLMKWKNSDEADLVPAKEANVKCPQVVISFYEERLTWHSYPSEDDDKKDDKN
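AlphaScreen: HP1-beta (50 nM) preformed 30 min with biotin-H3(1-18)K9me3 peptide (50 nM) in PBS pH 7.4, 0.01% Tween-20. Compound added for 30 min at RT, then streptavidin donor/nickel chelate acceptor beads (10 ug/mL) for 30 min.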
JMJD2A Tudor – JMJD2A Tudor domain (human) inhibition; AlphaScreen JMJD2A-Tudor / H3K4me3 peptide binding; hit rate 4.4% among 390,000; Potency, µM (titrated, usually from 114 µM), inactives show at the top dose activity change, negative = inhibition, actives largely listed as inhibitors; O75164; note: % is set by controls: 0 for no effect and ±100 for the full control effect; nearly all actives have a fitted effect of over 50% in size
Sfp inh – Sfp phosphopantetheinyl transferase inhibition | AID 1490 | Potency, µM, without a hit: largest response in the series, negative = inhibition, most hits filed as inhibitors | Biochemical Sfp PPTase activity, qHTS | hit rate 3.5% among 310,000;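 note: the enzyme is Sfp with the accession as filed and its product quenches rhodamine fluorescence; 0% = enzyme reaction without inhibitor and -100% = no enzyme wells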
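Buffer: 50 mM Hepes-Na pH 7.6, 10 mM MgCl2, 0.01% Nonidet P-40, 0.01% BSA. Enzyme 15 nM, pre-exposed to compound 15 min; substrates then added and fluorescence change tracked over 30 min.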
BAZ2B block – inhibitors of human BAZ2B bromodomain; Q9UIF8; AID 504333; AlphaScreen BAZ2B-H3K14Ac peptide displacement; Potency, µM (doses to about 114 µM), for inactives: top-dose activity change, negative = inhibition, actives largely listed as inhibitors; hit rate 4.4% among 360,000; note: % is set by controls: 0 for no effect and ±100 for the full control effect; nearly all actives have a fitted effect of over 60% in size
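In this displacement format the biotinylated H3(5-23) peptide acetylated at Lys14 serves as ligand at 50 nM, with BAZ2B at 50 nM in PBS pH 7.4 containing 0.01% Tween-20. Donor and acceptor beads are 10 ug/mL final.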
G9a inh – blocks human histone lysine methyltransferase G9a; G9a H3K9 monomethylation, AlphaScreen, 2 h; hit rate 8.8% among 350,000; Potency, µM (top dose mostly 102 µM), inactives show at the highest dose activity, negative = inhibition, most hits filed as inhibitors; Q96KQ7; note: % is set by controls: 0 for no effect and ±100 for the full control effect; nearly all actives have a fitted effect of over 75% in size
Target sequence (Q96KQ7 913-1193 limits assumed): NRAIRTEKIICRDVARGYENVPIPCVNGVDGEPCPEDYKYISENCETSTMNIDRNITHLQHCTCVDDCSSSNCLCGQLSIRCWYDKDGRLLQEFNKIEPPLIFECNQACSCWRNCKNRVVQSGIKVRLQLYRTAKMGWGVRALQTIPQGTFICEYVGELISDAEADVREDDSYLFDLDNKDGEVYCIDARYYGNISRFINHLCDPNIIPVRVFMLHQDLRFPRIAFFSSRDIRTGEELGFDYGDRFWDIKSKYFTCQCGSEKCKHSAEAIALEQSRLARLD
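G9a (20 nM) preincubated 15 min RT with compounds, then 500 nM biotinylated H3K9 peptide and 20 uM SAM added; 2 h RT reaction. Monomethyl-H3K9 product detected by AlphaScreen with anti-H3K9me1 antibody, streptavidin donor and anti-rabbit IgG acceptor beads.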
The depositor's hits bear a star; ? = inconclusive; . = no result shown; [ ] = remark or other dose. Calls come from the whole dose curve; as a rule, active = well fitted curve in the direction sought with a large enough effect; inconclusive = small, poorly fitted or top-dose-only effect, or another doubt; inactive = no such curve, though single readings can be large; an effect the other way counts as inactive or inconclusive. Potency is the fitted concentration of half-maximal effect.

SMILES	HP1b binding inh	JMJD2A Tudor	Sfp inh	BAZ2B block	G9a inh
COc1ccc(OCc2cc(C(=O)NCC(C)(C)N3CCOCC3)no2)c(Cl)c1	22%	-10%	14%	-21%	16%
CN(C)CCCNc1ncnc2ccc(-c3ccc4c(c3)OCO4)cc12	.	-11%	.	.	.
COCCOC(=O)C1=C(C)NC(=O)NC1c1cn(-c2ccccc2)nc1-c1ccccc1 (stereo not drawn)	35%	-14%	.	1%	-3%[59 µM]
CCOc1cccc(C(=O)NC(=S)Nc2cccnc2)c1	7%	?	45µM*	-33%	10µM*
Nc1c(C(=O)Nc2ccc(F)cc2)sc2nc(-c3ccco3)ccc12	64%	-16%	7.9µM*	10%	40µM*
COc1ccc(NC(=O)C2CCN(S(=O)(=O)c3ccc4c(c3)CCCC(=O)N4)CC2)cc1OC	34%	-2%	.	7%[57.1 µM]	1%[59 µM]
COc1ccc(C)cc1NC(=O)CN1C(=O)CCc2cc(S(=O)(=O)N3CCOCC3)ccc21	36%	?	.	?	0%[59 µM]
COc1ccc(/C=N/NC(=O)c2ccc(Cn3cc([N+](=O)[O-])cn3)o2)cc1O	28%	-1%	-5%	1%	-20%[12.7 µM]
CC(C)n1nnnc1C(c1ccc(F)cc1)N1CCN(C2CCCC2)CC1 (stereo not drawn)	51%	-21%[11.4 µM]	-9%	?	79µM*
COc1ccc(N2Nc3n[nH]c(N)c3N2)cc1	-2%	?	3%	-35%	7.9µM*
CCOC(=O)C1CCCN(Cc2nc(Cc3ccccc3Cl)no2)C1 (stereo not drawn)	38%	6%	5%	5%	22%
O=C(NCc1nnc2c(C(F)(F)F)cc(Cl)cn12)c1ccc2c(c1)OCO2	35%	4%	10%	-30%	39%
C=CCn1c(SCC(=O)Nc2sccc2C(N)=O)nc2ccccc2c1=O	7%	-16%	-1%	-17%	?
O=C(COc1ccc(F)cc1Cl)Nc1cccc(S(=O)(=O)N2CCCCCC2)c1	53%	-3%	.	13%	-6%[59 µM]
CC(Oc1ccc(Cl)cc1Cl)C(=O)NC(=S)N1CCc2ccccc21 (stereo not drawn)	17%	-34%	17%	-22%	28µM*
Cc1ccc(S(=O)(=O)c2c(C)nn(-c3ccccc3)c2OC(=O)c2ccccc2F)cc1	20%	?	.	-16%	?
CN=c1scc(C)n1/N=C/c1ccc(O)c(O)c1O	?	50µM*	25µM*	25µM*	?
Cc1cc(C)n(CC(=O)NNC(=O)CCNC(=O)c2ccccc2Cl)n1	11%	-1%	.	-4%	13%[12.7 µM]
CC(C)c1nc2sc3c(c2c(=O)o1)CCCC3	35%	17%	-13%	3%	12%[59 µM]
COC(=O)c1cc2oc(C)cc2n1Cc1cccc(Cl)c1	18%	17%	.	-39%	14µM*
COc1ccc(N(C(=O)Cn2nnc3ccccc32)C(C(=O)NCc2ccco2)c2ccc(C)o2)cc1 (stereo not drawn)	-16%	-25%	-6%	45µM*	50µM*
Cc1ccc(Nc2nc(=O)c3cccnc3s2)c(Br)c1	7%	-21%	-12%	-27%	14µM*
CC(=O)OCC(NC(=O)C(C)NC(=O)OC(C)(C)C)C1OC(n2cc(C)c(=O)[nH]c2=O)C(OC(C)=O)C1OC(C)=O (stereo not drawn)	11%	-1%	-12%	.	.
CC(NC(=O)/C(=C\c1ccco1)NC(=O)c1ccco1)C(=O)O (stereo not drawn)	41%	-5%	-13%	-3%	35µM*
O=[N+]([O-])c1ccccc1/C=N/N1CCN(c2ccncc2S(=O)(=O)N2CCCCC2)CC1	?	35µM*	-7%	32µM*	?
SMILES	HP1b binding inh	JMJD2A Tudor	Sfp inh	BAZ2B block	G9a inh
Cc1ccc(S(=O)(=O)N(C)/N=C/c2ccc(N(C)C)cc2)cc1	40µM*	22µM*	1%	25µM*	18µM*
Cc1ccc2c(=O)cc(C(=O)Nc3ccc(S(=O)(=O)N(C)Cc4ccccc4)cc3)oc2c1	11%	-10%	.	-2%	4%[59 µM]
Cc1ccc(NC(=O)CN(Cc2ccccc2)S(=O)(=O)c2ccc3nc(C)sc3c2)c(C)c1	-16%	-20%	.	-8%	11%[59 µM]
CC(=O)c1cccc(NC(=O)/C(=C\c2cccnc2)NC(=O)c2ccccc2)c1	24%	8%	17%	-2%	14%
Cc1c(Cl)cccc1NC(=O)COC(=O)c1c2c(nc3ccccc13)CCN(Cc1ccccc1)C2	12%	-30%	6%	-36%	-32%[59 µM]
Oc1c(Br)cc(Br)c(/C=N/n2c(-c3ccccc3)n[nH]c2=S)c1Br	?	7.9µM*	?	50µM*	.
CCc1nc2ccc(C(=O)NCCc3ccc(OC)cc3)cc2nc1CC	52%	9%	0%	-1%	6%
O=C(CN1CCN(c2ccc(F)cc2)CC1)Nc1ccccc1[N+](=O)[O-]	50µM*	?	-1%	?	-4%
COC(=O)CSc1nnc(NC(=O)c2ccc3c(c2)OCO3)s1	52%	-6%	-7%	-6%	32µM*
COC/C=C/C1=CC2=CC(=O)C(C)(OC(=O)c3cnc4ccccc4n3)C(=O)C2=CN1c1ccccc1 (stereo not drawn)	-10%	?	15%	-39%	-32%[59 µM]
O=C(COC(=O)C1CC1)NCc1ccc(Cl)cc1Cl	27%	3%	.	.	.
O=S(=O)(c1cc(O)ccc1O)c1cccc2c(S(=O)(=O)c3cc(O)ccc3O)cccc12	16µM*	18µM*	.	11µM*	20%[2.33 µM]
O=C(Nc1nc2ccccc2s1)c1ccc(F)cc1	34%	-6%	11%	?	-5%[59 µM]
CCOC(=O)C1=NN(C(C)=O)C2(CC(=O)N(c3cc(C)cc(C)c3)C2=O)C1 (stereo not drawn)	7%	-2%	13%	4%	11%[59 µM]
c1ccc2c(C3=NNC(=NC4CC4)SC3)c[nH]c2c1	-7%	-34%	?	-32%	13µM*
N/C(=N\OS(=O)(=O)c1ccccc1)c1ccccn1	44%	3.5µM*	-20%	22µM*	?
COC(=O)c1ccc(N2C(=O)CC(Sc3n[nH]c(C)n3)C2=O)cc1 (stereo not drawn)	0%	-3%[11.4 µM]	?	0%	2µM*
COc1cc(/C=C/[N+](=O)[O-])ccc1OCc1cccc(C(=O)O)c1	7%	-31%	14µM*	28µM*	14µM*
O=C(NC(=S)Nc1cccc(NC(=S)NC(=O)c2ccccc2)c1)c1ccccc1	-11%	-26%	.	.	.
CCOc1ccc(N2CC(C(=O)Nc3ccc(OC)c(S(=O)(=O)N4CCCCC4)c3)CC2=O)cc1 (stereo not drawn)	0%	-30%	7%	-36%	79µM*
